Test results: PubChem BioAssay (Tox21)
Several values for one entry are separate records, joined by “and”; a condition that tells them apart may be missing. Identical values can stand only once. Records with an inconclusive call do not appear. Where a call stands in place of a potency, no number is given. Activity calls are given as the source filed them. Calls follow the shape of the dose curve; as a rule, active = well fitted cell-killing curve with a large enough effect in the repeat runs; inconclusive = weak or mixed curves, or effect the other way; inactive = flat fitted curve, though single readings scatter.

Experiment: cAMP Responsive Elements (CRE) small molecule antagonists, cell-based qHTS assay: qHTS cell viability counter screen (AID 2060913); also: nearly all actives have a fitted effect of over 40% in size
Details: CRE-bla HEK293T viability, CellTiter-Glo luminescence, 5 h; series mostly up to 92.4 µM
Summary of the method: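 Steps: cells plated and held 18 hrs at 37 C/5% CO2; compounds and NKH477 (0.25 uM final) added; 3 hrs incubation; reporter substrate read; CellTiter-Glo added to measure cytotoxicity by luminescence.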
Potency is read from the fitted curve at half-maximal effect.

SMILES | Potency
O=C(O)C(Br)CBr (stereo not given) | inactive
CC1(C)CN=C(NN=C(/C=C/c2ccc(C(F)(F)F)cc2)/C=C/c2ccc(C(F)(F)F)cc2)NC1 | inactive
NCc1cccnc1 | inactive
CC(C)(N)Cc1ccc(Cl)cc1 | inactive
C=CC(=O)NCNC(=O)C=C | inactive
CNC(C)Cc1ccccc1OC (stereo not given) | inactive
ClSC(Cl)(Cl)Cl | inactive
CC(C)(C)OOC(=O)c1ccccc1 | inactive
BrCCc1ccccc1 | inactive
c1cc2c3c(cccc3c1)CC2 | inactive
C=CCc1ccc(OC(=O)Cc2ccccc2)c(OC)c1 | inactive
S=c1[nH]c2ccccc2[nH]1 | inactive
CCC(C)n1c(=O)[nH]c(C)c(Br)c1=O (stereo not given) | inactive
CCNc1nc(NC(C)(C)C)nc(SC)n1 | inactive
CC(C)C(C)(N)C#N (stereo not given) | inactive
C=COCCCl | inactive
[Cl-].[Cl-].[Hg+2] | 19.2 µM (active) and 8.63 µM (active)
Cc1ccc2c(C)cccc2c1 | inactive
CC(=O)OC(c1ccccc1)C(Cl)(Cl)Cl (stereo not given) | inactive
BrCC(Br)(Br)Br | inactive

SMILES | Potency
C=CC#N | inactive
c1ccc2c(c1)[nH]c1cnccc12 | inactive
COP(=O)(OC)OC | inactive
[O]=[Cr][O][Cr]=[O] | inactive
[C-]1=CC=CC1.[Cl][Zr+2][Cl].c1cc[cH-]c1 | inactive
O=NN1CCCC1 | inactive
CCOC(=O)NC(=S)Nc1ccccc1NC(=S)NC(=O)OCC | inactive
Cc1cccc(N)c1C | inactive
CCCC(=O)Cl | inactive
CS(=O)(=O)Cl | inactive
CC(=O)CN(CC(C)=O)N=O | inactive
COC(=O)/C=C(\C)OP(=O)(OC)OC | inactive
CN1C(=O)CN=C(c2ccccc2)c2cc(Cl)ccc21 | inactive
CN(N=O)c1ccccc1 | inactive
Clc1ccccc1N1CCNCC1 | inactive
CCCC[N+](CCCC)(CCCC)CCCC | inactive
Cc1cccc(Cc2cnc[nH]2)c1C | inactive
CC(C)c1cccc(C(C)C)c1O | inactive
C[C@@H]1CC[C@@]2(OC1)O[C@H]1[C@@H](O)[C@H]3[C@@H]4CC[C@H]5C[C@@H](O[C@@H]6O[C@H](CO)[C@H](O[C@@H]7O[C@H](CO)[C@@H](O)[C@H](O[C@@H]8OC[C@@H](O)[C@H](O)[C@H]8O)[C@H]7O[C@@H]7O[C@H](CO)[C@@H](O)[C@H](O[C@@H]8O[C@H](CO)[C@@H](O)[C@H](O)[C@H]8O)[C@H]7O)[C@H](O)[C@H]6O)[C@H](O)C[C@]5(C)[C@H]4CC[C@]3(C)[C@H]1[C@@H]2C | 32.5 µM (active)
CN(C)C(=O)Nc1cccc(OC(=O)NC(C)(C)C)c1 | inactive

Experiment: cAMP Responsive Elements (CRE) small molecule agonists, cell-based qHTS assay: qHTS cell viability counter screen (AID 2060914);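 also: viability read after 3 h of compound exposure; nearly all actives have a fitted effect of over 50% in size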
Details: CRE-bla HEK293T viability, CellTiter-Glo luminescence, 5 h; series mostly up to 92.4 µM
Summary of the method: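 HEK 293T CRE-bla; DMEM + 10% dialyzed FBS, 25 mM HEPES; 18 h pre-incubation; compound 3 h, 37 °C/5% CO2; CellTiter-Glo added after reporter read; luminescence after 30 min RT.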

SMILES | Potency
O=C(O)C(Br)CBr (stereo not given) | inactive
CC1(C)CN=C(NN=C(/C=C/c2ccc(C(F)(F)F)cc2)/C=C/c2ccc(C(F)(F)F)cc2)NC1 | inactive
NCc1cccnc1 | inactive
CC(C)(N)Cc1ccc(Cl)cc1 | inactive
C=CC(=O)NCNC(=O)C=C | inactive
CNC(C)Cc1ccccc1OC (stereo not given) | inactive
ClSC(Cl)(Cl)Cl | inactive
CC(C)(C)OOC(=O)c1ccccc1 | inactive
BrCCc1ccccc1 | inactive
c1cc2c3c(cccc3c1)CC2 | inactive
C=CCc1ccc(OC(=O)Cc2ccccc2)c(OC)c1 | inactive
S=c1[nH]c2ccccc2[nH]1 | inactive
CCC(C)n1c(=O)[nH]c(C)c(Br)c1=O (stereo not given) | inactive
CCNc1nc(NC(C)(C)C)nc(SC)n1 | inactive
CC(C)C(C)(N)C#N (stereo not given) | inactive
C=COCCCl | inactive
[Cl-].[Cl-].[Hg+2] | 21.6 µM (active) and 12.2 µM (active)
Cc1ccc2c(C)cccc2c1 | inactive
CC(=O)OC(c1ccccc1)C(Cl)(Cl)Cl (stereo not given) | inactive
BrCC(Br)(Br)Br | inactive

SMILES | Potency
C=CC#N | inactive
c1ccc2c(c1)[nH]c1cnccc12 | inactive
COP(=O)(OC)OC | inactive
[O]=[Cr][O][Cr]=[O] | inactive
[C-]1=CC=CC1.[Cl][Zr+2][Cl].c1cc[cH-]c1 | inactive
O=NN1CCCC1 | inactive
CCOC(=O)NC(=S)Nc1ccccc1NC(=S)NC(=O)OCC | inactive
Cc1cccc(N)c1C | inactive
CCCC(=O)Cl | inactive
CS(=O)(=O)Cl | inactive
CC(=O)CN(CC(C)=O)N=O | inactive
COC(=O)/C=C(\C)OP(=O)(OC)OC | inactive
CN1C(=O)CN=C(c2ccccc2)c2cc(Cl)ccc21 | inactive
CN(N=O)c1ccccc1 | inactive
Clc1ccccc1N1CCNCC1 | inactive
CCCC[N+](CCCC)(CCCC)CCCC | inactive
Cc1cccc(Cc2cnc[nH]2)c1C | inactive
CC(C)c1cccc(C(C)C)c1O | inactive
C[C@@H]1CC[C@@]2(OC1)O[C@H]1[C@@H](O)[C@H]3[C@@H]4CC[C@H]5C[C@@H](O[C@@H]6O[C@H](CO)[C@H](O[C@@H]7O[C@H](CO)[C@@H](O)[C@H](O[C@@H]8OC[C@@H](O)[C@H](O)[C@H]8O)[C@H]7O[C@@H]7O[C@H](CO)[C@@H](O)[C@H](O[C@@H]8O[C@H](CO)[C@@H](O)[C@H](O)[C@H]8O)[C@H]7O)[C@H](O)[C@H]6O)[C@H](O)C[C@]5(C)[C@H]4CC[C@]3(C)[C@H]1[C@@H]2C | 29 µM (active)
CN(C)C(=O)Nc1cccc(OC(=O)NC(C)(C)C)c1 | inactive
